Data on 10 molecules can be found in the supplement of paper PMC4022240.

Holding throughout (assay): peptide microarray binding signal (635 nm), min-max normalized on array (fraction of array maximum); higher = stronger binding
Holding throughout (conditions): peptide region: H2B 7-19

Experiment [1] deals with T1, HaloTag-ATRX ADD domain (163-292).
T1 chain: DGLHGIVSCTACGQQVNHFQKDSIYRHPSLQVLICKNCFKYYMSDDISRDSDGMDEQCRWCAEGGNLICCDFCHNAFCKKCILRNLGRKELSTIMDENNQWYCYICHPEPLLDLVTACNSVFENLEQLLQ
As to the method: (§1)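 Histone 13-mer peptides were synthesized as cellulose conjugates with a C-terminal 20-atom PEG linker and printed in triplicate on nitrocellulose. The sequence given is the unmodified backbone; PTMs (Kme1/2/3, Kac, Sph/Tph, Rme/Rme2a/Rme2s, Rcit) are listed in the label and the 'peptide modifications' condition. Slides were probed at 4 °C for 1 h with biotin-labelled (HQ)5-HaloTag reader fusions (ATRX-ADD, ING2-PHD) then streptavidin-Alexa647, or with rabbit histone antibodies then anti-rabbit Alexa647. The mean 635 nm signal of the triplicate spots was scaled 0-1 between the lowest and highest values on each array.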

For experiment [2], the target named is HaloTag-ING2 PHD (mouse Ing2 200-280). As to the method: as §1
Experiment [3] deals with anti-H3K4me3 antibody ab8580. As to the method:
as §1

Experiment [4] addresses anti-H3K9me3 antibody ab8898. As to the method:
as §1

Where [5] appears, read: peptide modifications: H2BK15ac H2BK16ac, binder concentration: 1:2,000 dilution.
Setting [6] is: peptide modifications: H2BK15ac H2BK16ac, binder concentration: 1:10,000 dilution.
Where [7] appears, read: peptide modifications: H2BK12ac H2BK15ac, binder concentration: 1:2,000 dilution.
The mark [8] stands for this setting: peptide modifications: H2BK12ac H2BK15ac, binder concentration: 1:10,000 dilution.
Where [9] appears, read: peptide modifications: H2BK12ac H2BS14ph H2BK15ac H2BK16ac, binder concentration: 1:2,000 dilution.
The mark [10] stands for this setting: peptide modifications: H2BK12ac H2BS14ph H2BK15ac H2BK16ac, binder concentration: 1:10,000 dilution.
The mark [11] stands for this setting: peptide modifications: H2BK12ac H2BK15ac H2BK16ac, binder concentration: 1:2,000 dilution.
Where [12] appears, read: peptide modifications: H2BK12ac H2BK15ac H2BK16ac, binder concentration: 1:10,000 dilution.
Setting [13] is: peptide modifications: H2BK12ac H2BK16ac, binder concentration: 1:2,000 dilution.
[14] abbreviates: peptide modifications: H2BK12ac H2BK16ac, binder concentration: 1:10,000 dilution.
Setting [15] is: peptide modifications: H2BK11ac H2BS14ph H2BK15ac, binder concentration: 1:2,000 dilution.
[16] abbreviates: peptide modifications: H2BK11ac H2BS14ph H2BK15ac, binder concentration: 1:10,000 dilution.
Setting [17] is: peptide modifications: H2BK11ac, binder concentration: 1:2,000 dilution.
The mark [18] stands for this setting: peptide modifications: H2BK11ac, binder concentration: 1:10,000 dilution.
The mark [19] stands for this setting: peptide modifications: H2BS14ph H2BK15ac H2BK16ac, binder concentration: 1:2,000 dilution.
[20] abbreviates: peptide modifications: H2BS14ph H2BK15ac H2BK16ac, binder concentration: 1:10,000 dilution.
Setting [21] is: peptide modifications: H2BK11ac H2BK15ac, binder concentration: 1:2,000 dilution.
Setting [22] is: peptide modifications: H2BK11ac H2BK15ac, binder concentration: 1:10,000 dilution.
Where [23] appears, read: peptide modifications: H2BS14ph, binder concentration: 1:2,000 dilution.
The mark [24] stands for this setting: peptide modifications: H2BS14ph, binder concentration: 1:10,000 dilution.

± gives the standard deviation.

Take APAPKKGSKKAVT [H2B 7-19 A P A P K K G S Kac Kac A V T]: the “peptide microarray binding signal” value in experiment [1] (peptide modifications: H2BK15ac H2BK16ac, binder concentration: 50 nM) came out at 0.00539 ± 7.7e-05; in experiment [1] (peptide modifications: H2BK15ac H2BK16ac, binder concentration: 500 nM), 0.00995 ± 0.00033; in experiment [2] (peptide modifications: H2BK15ac H2BK16ac, binder concentration: 10 nM), 0.0115 ± 0.00069; in experiment [2] (peptide modifications: H2BK15ac H2BK16ac, binder concentration: 100 nM), 0.0164 ± 0.004; in experiment [3] (setting [5]), 0.00217 ± 0.0011; in experiment [3] (setting [6]), 0.00131 ± 5.7e-05. The “peptide microarray binding signal” value in experiment [4] (setting [5]) came out at 0.00133 ± 5.4e-05; in experiment [4] (setting [6]) it was 0.00185 ± 6.1e-05.
On to APAPKKGSKKAVT [H2B 7-19 A P A P K Kac G S Kac K A V T], for which the “peptide microarray binding signal” value in experiment [1] (peptide modifications: H2BK12ac H2BK15ac, binder concentration: 50 nM) is 0.00342 ± 5.6e-05; in experiment [1] (peptide modifications: H2BK12ac H2BK15ac, binder concentration: 500 nM) it was 0.00938 ± 0.0002; in experiment [2] (peptide modifications: H2BK12ac H2BK15ac, binder concentration: 10 nM), 0.00609 ± 0.00019; in experiment [2] (peptide modifications: H2BK12ac H2BK15ac, binder concentration: 100 nM) it was 0.00503 ± 0.00011; in experiment [3] (setting [7]) it was 0.00285 ± 0.0017; in experiment [3] (setting [8]) it was 0.0012 ± 3.2e-05. Further, the figures for the “peptide microarray binding signal” value in experiment [4] (setting [7]) and in experiment [4] (setting [8]) were 0.000966 ± 7.9e-05 and 0.000923 ± 9.6e-06, respectively.
On to APAPKKGSKKAVT [H2B 7-19 A P A P K Kac G Sph Kac Kac A V T], for which the “peptide microarray binding signal” value in experiment [1] (peptide modifications: H2BK12ac H2BS14ph H2BK15ac H2BK16ac, binder concentration: 50 nM) was found to be 0.00257 ± 9.2e-05; in experiment [1] (peptide modifications: H2BK12ac H2BS14ph H2BK15ac H2BK16ac, binder concentration: 500 nM), 0.00224 ± 5e-05; in experiment [2] (peptide modifications: H2BK12ac H2BS14ph H2BK15ac H2BK16ac, binder concentration: 10 nM), 0.005013 ± 2.5e-05; in experiment [2] (peptide modifications: H2BK12ac H2BS14ph H2BK15ac H2BK16ac, binder concentration: 100 nM), 0.00213 ± 9.1e-05; in experiment [3] (setting [9]), 0.000793 ± 0.00015; in experiment [3] (setting [10]), 0.000799 ± 8.3e-06. Besides, the “peptide microarray binding signal” value amounted to 0.000423 ± 8.2e-06 in experiment [4] (setting [9]) and 0.0011 ± 4e-05 in experiment [4] (setting [10]).
For APAPKKGSKKAVT [H2B 7-19 A P A P K Kac G S Kac Kac A V T], the “peptide microarray binding signal” value in experiment [1] (peptide modifications: H2BK12ac H2BK15ac H2BK16ac, binder concentration: 50 nM) worked out at 0.00505 ± 0.00068; in experiment [1] (peptide modifications: H2BK12ac H2BK15ac H2BK16ac, binder concentration: 500 nM) it was 0.00719 ± 0.0027; in experiment [2] (peptide modifications: H2BK12ac H2BK15ac H2BK16ac, binder concentration: 10 nM), 0.00621 ± 0.0005; in experiment [2] (peptide modifications: H2BK12ac H2BK15ac H2BK16ac, binder concentration: 100 nM), 0.00631 ± 0.00038; in experiment [3] (setting [11]) it was 0.00068 ± 9e-05; in experiment [3] (setting [12]), 0.001541 ± 1.5e-05. The “peptide microarray binding signal” value in experiment [4] (setting [11]) worked out at 0.00104 ± 4.9e-05; in experiment [4] (setting [12]), 0.00133 ± 4e-05.
Take APAPKKGSKKAVT [H2B 7-19 A P A P K Kac G S K Kac A V T]: the “peptide microarray binding signal” value in experiment [1] (peptide modifications: H2BK12ac H2BK16ac, binder concentration: 50 nM) was 0.0107 ± 0.00094; in experiment [1] (peptide modifications: H2BK12ac H2BK16ac, binder concentration: 500 nM), 0.00552 ± 0.0027; in experiment [2] (peptide modifications: H2BK12ac H2BK16ac, binder concentration: 10 nM) it was 0.00734 ± 0.00071; in experiment [2] (peptide modifications: H2BK12ac H2BK16ac, binder concentration: 100 nM), 0.0104 ± 0.0012; in experiment [3] (setting [13]), 0.000302 ± 2.2e-05; in experiment [3] (setting [14]), 0.0016 ± 0.00014. For the same molecule, the “peptide microarray binding signal” value stood at 0.00136 ± 0.00029 in experiment [4] (setting [13]) and 0.00127 ± 8.9e-05 in experiment [4] (setting [14]).
As for APAPKKGSKKAVT [H2B 7-19 A P A P Kac K G Sph Kac K A V T], the “peptide microarray binding signal” value in experiment [1] (peptide modifications: H2BK11ac H2BS14ph H2BK15ac, binder concentration: 50 nM) is 0.00176 ± 7.1e-05; in experiment [1] (peptide modifications: H2BK11ac H2BS14ph H2BK15ac, binder concentration: 500 nM), 0.00238 ± 7.9e-05; in experiment [2] (peptide modifications: H2BK11ac H2BS14ph H2BK15ac, binder concentration: 10 nM), 0.00286 ± 8.4e-05; in experiment [2] (peptide modifications: H2BK11ac H2BS14ph H2BK15ac, binder concentration: 100 nM), 0.00149 ± 3.1e-05; in experiment [3] (setting [15]) it was 0.00157 ± 4.2e-05; in experiment [3] (setting [16]) it was 0.000742 ± 1.3e-05. The “peptide microarray binding signal” value in experiment [4] (setting [15]) was determined as 0.000393 ± 1e-05; in experiment [4] (setting [16]), 0.000692 ± 7.3e-06.
With APAPKKGSKKAVT [H2B 7-19 A P A P Kac K G S K K A V T], the “peptide microarray binding signal” value came to 0.00367 ± 0.00044 in experiment [1] (peptide modifications: H2BK11ac, binder concentration: 50 nM); 0.00667 ± 0.0024 in experiment [1] (peptide modifications: H2BK11ac, binder concentration: 500 nM); 0.00227 ± 7.3e-05 in experiment [2] (peptide modifications: H2BK11ac, binder concentration: 10 nM); 0.00432 ± 0.00029 in experiment [2] (peptide modifications: H2BK11ac, binder concentration: 100 nM); 0.000264 ± 1.1e-05 in experiment [3] (setting [17]); 0.000628 ± 6.7e-06 in experiment [3] (setting [18]). In addition, the “peptide microarray binding signal” value is 0.000408 in experiment [4] (setting [17]) and 0.000519 ± 5.6e-06 in experiment [4] (setting [18]).
Take APAPKKGSKKAVT [H2B 7-19 A P A P K K G Sph Kac Kac A V T]: the “peptide microarray binding signal” value in experiment [1] (peptide modifications: H2BS14ph H2BK15ac H2BK16ac, binder concentration: 50 nM) came out at 0.00307 ± 0.00018; in experiment [1] (peptide modifications: H2BS14ph H2BK15ac H2BK16ac, binder concentration: 500 nM) it was 0.00848 ± 0.00083; in experiment [2] (peptide modifications: H2BS14ph H2BK15ac H2BK16ac, binder concentration: 10 nM), 0.00525 ± 0.00091; in experiment [2] (peptide modifications: H2BS14ph H2BK15ac H2BK16ac, binder concentration: 100 nM) it was 0.00312 ± 7.5e-05; in experiment [3] (setting [19]), 0.00427 ± 0.00019; in experiment [3] (setting [20]) it was 0.00108. The “peptide microarray binding signal” value amounted to 0.000876 ± 3.2e-05 in experiment [4] (setting [19]) and 0.00104 ± 1.1e-05 in experiment [4] (setting [20]).
Regarding APAPKKGSKKAVT [H2B 7-19 A P A P Kac K G S Kac K A V T], the “peptide microarray binding signal” value in experiment [1] (peptide modifications: H2BK11ac H2BK15ac, binder concentration: 50 nM) stood at 0.00295 ± 3.3e-05; in experiment [1] (peptide modifications: H2BK11ac H2BK15ac, binder concentration: 500 nM), 0.00457 ± 5.4e-05; in experiment [2] (peptide modifications: H2BK11ac H2BK15ac, binder concentration: 10 nM) it was 0.00686 ± 0.00014; in experiment [2] (peptide modifications: H2BK11ac H2BK15ac, binder concentration: 100 nM) it was 0.0056 ± 0.00049; in experiment [3] (setting [21]), 0.00319 ± 0.0012; in experiment [3] (setting [22]) it was 0.000913 ± 2.8e-05. Besides, the “peptide microarray binding signal” value stood at 0.00104 ± 1.4e-05 in experiment [4] (setting [21]) and 0.0015 ± 4.4e-05 in experiment [4] (setting [22]).
Consider APAPKKGSKKAVT [H2B 7-19 A P A P K K G Sph K K A V T], for which the “peptide microarray binding signal” value in experiment [1] (peptide modifications: H2BS14ph, binder concentration: 50 nM) turned out to be 0.00226 ± 0.00011; in experiment [1] (peptide modifications: H2BS14ph, binder concentration: 500 nM), 0.00381 ± 2.8e-05; in experiment [2] (peptide modifications: H2BS14ph, binder concentration: 10 nM), 0.00263 ± 3.9e-05; in experiment [2] (peptide modifications: H2BS14ph, binder concentration: 100 nM), 0.00163 ± 1.7e-05; in experiment [3] (setting [23]), 0.000302 ± 3.1e-06; in experiment [3] (setting [24]), 0.000799 ± 1.7e-05. For the same molecule, the results for the “peptide microarray binding signal” value in experiment [4] (setting [23]) and in experiment [4] (setting [24]) were 0.000438 ± 3.5e-05 and 0.00075 ± 4e-05, respectively.
